Data reported in PubChem BioAssay (Tox21).
Records with an inconclusive call do not appear. The source made the active and inactive calls. Unless noted, calls follow the shape of the full dose curve.

Tests used:
[1] = qHTS assay to identify small molecule agonists of the peroxisome proliferator-activated receptor delta (PPARd) signaling pathway - cell viability counter screen (AID 743211; active = well fitted curve in the direction sought with a large enough effect in the repeat runs; an effect the other way counts as inactive or inconclusive; also: nearly all actives have a fitted effect of over 55% in size; also: potency is read from the fitted curve at half-maximal effect)
Method in brief: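 Viability of GeneBLAzer PPARd UAS-bla HEK293H cells was assessed after 17 h compound incubation at 37C, using CellTiter-Glo reagent added after the reporter read and luminescence recorded 30 min later.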

[2] = qHTS assay to identify small molecule antagonists of the peroxisome proliferator-activated receptor delta (PPARd) signaling pathway - cell viability counter screen (AID 743213; active = well fitted curve in the direction sought with a large enough effect in the repeat runs; an effect the other way counts as inactive or inconclusive; also: nearly all actives have a fitted effect of over 50% in size)
Method in brief: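 Viability counter-screen, qHTS format: PPARd-bla HEK293H, L165041 300 nM final, 17 h compound exposure at 37 C, CellTiter-Glo luminescence after 30 min RT.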

[3] = biological target: Bile acid receptor (Homo sapiens) (UniProt Q96RI1); assay: qHTS assay to identify small molecule antagonists of the farnesoid-X-receptor (FXR) signaling pathway (AID 743217; active = well fitted inhibition curve with a large enough effect in the signal ratio in the repeat runs, not every such curve was filed as active; the % refers to the signal ratio; also: potency is read from the fitted curve at half-maximal effect)
Bile acid receptor (Homo sapiens), sequence (Q96RI1 whole entry, looked up): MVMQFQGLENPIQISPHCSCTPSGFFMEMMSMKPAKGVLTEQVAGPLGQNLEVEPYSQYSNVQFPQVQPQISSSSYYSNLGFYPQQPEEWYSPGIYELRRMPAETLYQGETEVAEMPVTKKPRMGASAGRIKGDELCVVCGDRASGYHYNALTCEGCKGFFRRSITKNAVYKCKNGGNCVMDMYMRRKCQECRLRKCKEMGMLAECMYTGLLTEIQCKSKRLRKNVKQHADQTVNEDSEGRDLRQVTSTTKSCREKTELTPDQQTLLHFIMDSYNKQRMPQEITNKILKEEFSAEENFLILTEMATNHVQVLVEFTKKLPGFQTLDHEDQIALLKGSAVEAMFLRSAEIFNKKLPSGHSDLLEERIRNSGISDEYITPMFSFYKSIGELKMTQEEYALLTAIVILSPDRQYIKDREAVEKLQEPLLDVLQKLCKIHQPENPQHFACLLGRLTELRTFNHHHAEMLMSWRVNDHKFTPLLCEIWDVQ
Method in brief: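 Antagonist mode: chenodeoxycholic acid at 50 uM final stimulates a UAS-driven beta-lactamase reporter in HEK 293T FXR-bla cells during 16 h, 37C compound exposure. Read-out is FRET substrate fluorescence after 2 h at room temperature.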

[4] = qHTS assay to identify small molecule agonists of the farnesoid-X-receptor (FXR) signaling pathway - cell viability counter screen (AID 743218; active = well fitted curve in the direction sought with a large enough effect in the repeat runs; an effect the other way counts as inactive or inconclusive; also: nearly all actives have a fitted effect of over 45% in size; also: potency is read from the fitted curve at half-maximal effect)
Method in brief: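 Viability counter screen in the same wells: CellTiter-Glo luminescence, 30 min room-temperature incubation, measured after the beta-lactamase read. Cells were GeneBLAzer FXR-UAS-bla HEK 293T, compound-treated 16 h at 37C.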

[5] = biological target: Bile acid receptor (Homo sapiens) (UniProt Q96RI1); assay: qHTS assay to identify small molecule agonists of the farnesoid-X-receptor (FXR) signaling pathway (AID 743220; active = well fitted activation curve with a large enough effect in the signal ratio in the repeat runs, not every such curve was filed as active; the % refers to the signal ratio)
Method in brief: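 FXR-UAS-bla HEK 293T cells carrying a UAS-driven beta-lactamase reporter were plated for 5 h at 37C/5% CO2, then exposed to DMSO-dissolved Tox21 10K compounds for 16 h at 37C. A LiveBLAzer B/G FRET substrate was loaded for 2 h at room temperature before fluorescence reading.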

[6] = qHTS assay to identify small molecule antagonists of the farnesoid-X-receptor (FXR) signaling pathway - cell viability counter screen (AID 743221; active = well fitted cell-killing curve with a large enough effect in the repeat runs, not every such curve was filed as active; also: nearly all actives have a fitted effect of over 50% in size)
Method in brief: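 Quantitative HTS of the Tox21 10K library run in parallel with the beta-lactamase reporter read. HEK 293T cells carrying a UAS-driven bla reporter got compound and 50 uM CDCA (final) for 16 h; ATP-based luminescence followed.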

[7] = biological target: Vitamin D3 receptor (Homo sapiens) (UniProt P11473); assay: qHTS assay to identify small molecule agonists of the vitamin D receptor (VDR) signaling pathway (AID 743222)
Vitamin D3 receptor (Homo sapiens), sequence (P11473 whole entry, looked up): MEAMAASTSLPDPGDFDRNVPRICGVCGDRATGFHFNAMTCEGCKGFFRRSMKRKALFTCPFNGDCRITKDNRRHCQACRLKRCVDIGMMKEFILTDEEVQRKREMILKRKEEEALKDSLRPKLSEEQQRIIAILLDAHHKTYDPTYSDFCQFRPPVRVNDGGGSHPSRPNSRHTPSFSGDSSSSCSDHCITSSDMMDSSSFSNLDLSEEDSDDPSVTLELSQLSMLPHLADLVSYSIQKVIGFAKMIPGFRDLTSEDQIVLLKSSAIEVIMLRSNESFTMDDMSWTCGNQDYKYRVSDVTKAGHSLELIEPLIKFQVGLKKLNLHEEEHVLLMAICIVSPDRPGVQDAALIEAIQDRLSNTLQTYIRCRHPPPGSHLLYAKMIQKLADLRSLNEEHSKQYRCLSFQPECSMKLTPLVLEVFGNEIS
Method in brief: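 Agonist mode, beta-lactamase reporter: fluorescence from LiveBLAzer B/G FRET substrate (2 h, room temperature) read after 16 h compound treatment at 37 C of VDR-bla cells, which were pre-incubated 4 h after seeding.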

[8] = biological target: Vitamin D3 receptor (Homo sapiens) (UniProt P11473); assay: qHTS assay to identify small molecule antagonists of the vitamin D receptor (VDR) signaling pathway (AID 743223; active = well fitted inhibition curve with a large enough effect in the signal ratio in the repeat runs, not every such curve was filed as active; the % refers to the signal ratio)
Method in brief: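 Fluorescence from LiveBLAzer B/G FRET substrate, read after 2 h at room temperature, reflects beta-lactamase reporter activity in VDR-bla cells treated 16 h at 37C with compounds and agonist 1alpha,25-dihydroxyvitamin D3 (3 nM final).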

[9] = qHTS assay to identify small molecule agonists of the vitamin D receptor (VDR) signaling pathway - cell viability counter screen (AID 743224; active = well fitted curve in the direction sought with a large enough effect in the repeat runs; an effect the other way counts as inactive or inconclusive; also: series mostly up to about 63 µM; nearly all actives have a fitted effect of over 50% in size)
Method in brief: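 Counter screen run in the same wells as the VDR-bla reporter assay: CellTiter-Glo luminescence, 30 min at room temperature, after 16 h compound treatment at 37C of cells pre-plated for 4 h.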

[10] = qHTS assay to identify small molecule antagonists of the vitamin D receptor (VDR) signaling pathway - cell viability counter screen (AID 743225; active = well fitted curve in the direction sought with a large enough effect in the repeat runs; an effect the other way counts as inactive or inconclusive; also: nearly all actives have a fitted effect of over 50% in size)
Method in brief: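 Cells (VDR-UAS-bla HEK 293T) are plated, rested 4 h at 37C, dosed with compound and 3 nM final 1-alpha,25-dihydroxy vitamin D3, and incubated 16 h. Viability is taken from CellTiter-Glo luminescence in the reporter wells.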

[11] = qHTS assay to identify small molecule agonists of the NFkB signaling pathway - cell viability counter screen (AID 1159515); also: series mostly up to about 61 µM; nearly all actives have a fitted effect of over 55% in size
Method in brief: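 Read by CellTiter-Glo luminescence (30 min, room temperature) in the wells also used for the beta-lactamase FRET read. ME-180 NFkB-bla cells at 2,000 per well were plated overnight, then exposed to compound for 5 hr at 37 C.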

[12] = qHTS assay to identify small molecule agonists of the endoplasmic reticulum stress response signaling pathway (AID 1159516; active = well fitted activation curve with a large enough effect in the signal ratio in the repeat runs, not every such curve was filed as active; the % refers to the signal ratio)
Method in brief: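 Ratiometric FRET readout (405 nm excitation; 460 and 530 nm emission) of a beta-lactamase gene driven by the ER stress response element, after 2 hr substrate loading. HeLa ESRE-bla cells were seeded overnight and treated with compounds for only 5 hr at 37 C.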

[13] = qHTS assay to identify small molecule agonists of the endoplasmic reticulum stress response signaling pathway - cell viability counter screen (AID 1159517)
Method in brief: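 Cytotoxicity of test compounds toward ESRE-bla HeLa cells was assessed after 5 hr exposure. The luminescent CellTiter-Glo signal was measured 30 min after reagent addition.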

[14] = qHTS assay to identify small molecule antagonists of the retinoid-related orphan receptor gamma (ROR-gamma) signaling pathway - cell viability counter screen (AID 1159520; active = well fitted curve in the direction sought with a large enough effect in the repeat runs; an effect the other way counts as inactive or inconclusive; also: nearly all actives have a fitted effect of over 50% in size)
Method in brief: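 Tet-on ROR gamma CHO cells (1,000/well) were plated 4 hr, given compounds in DMSO for 2 hr at 37 C, then induced with 1 uM final doxycycline for 16 hr. Viability was read as ATP by CellTiter-Glo luminescence after 30 min.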

[15] = qHTS assay to identify small molecule agonists of the AP-1 signaling pathway - cell viability counter screen (AID 1159525); also: nearly all actives have a fitted effect of over 55% in size
Method in brief: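 Each titration point was normalised to DMSO and tetra n-octyl ammonium bromide controls. The read was Cell Titer Glo luminescence after 30 min at RT, following 5 h compound exposure of ME-180 AP-1-bla cells at 37 °C.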

[16] = qHTS assay to identify small molecule agonists of the AP-1 signaling pathway (AID 1159526)
[17] = biological target: Peroxisome proliferator-activated receptor delta (Homo sapiens) (UniProt Q03181); assay: qHTS assay to identify small molecule agonists of the peroxisome proliferator-activated receptor delta (PPARd) signaling pathway (AID 743212);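 also: HEK293H cells with PPARd UAS beta-lactamase reporter GeneBLAzer system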
Peroxisome proliferator-activated receptor delta (Homo sapiens), sequence (Q03181 whole entry, looked up): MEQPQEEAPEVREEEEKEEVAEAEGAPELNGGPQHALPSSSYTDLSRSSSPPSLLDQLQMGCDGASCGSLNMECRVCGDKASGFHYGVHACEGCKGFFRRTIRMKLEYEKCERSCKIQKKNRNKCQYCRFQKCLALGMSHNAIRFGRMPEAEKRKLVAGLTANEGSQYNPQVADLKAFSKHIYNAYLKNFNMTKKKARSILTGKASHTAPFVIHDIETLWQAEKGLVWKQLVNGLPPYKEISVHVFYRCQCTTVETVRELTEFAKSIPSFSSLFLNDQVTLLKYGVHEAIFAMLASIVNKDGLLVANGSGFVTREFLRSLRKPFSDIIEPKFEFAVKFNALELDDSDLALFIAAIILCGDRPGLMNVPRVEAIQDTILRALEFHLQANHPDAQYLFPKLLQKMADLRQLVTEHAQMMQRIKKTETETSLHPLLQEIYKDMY
Method in brief: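 Beta-lactamase reporter read by fluorescence (LiveBLAzer B/G FRET, 2 h, room temperature). Test agents, in DMSO, incubated at 37 C with PPARd-bla HEK293H cells.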

[18] = biological target: Peroxisome proliferator-activated receptor delta (Homo sapiens) (UniProt Q03181); assay: qHTS assay to identify small molecule antagonists of the peroxisome proliferator-activated receptor delta (PPARd) signaling pathway (AID 743215; active = well fitted inhibition curve with a large enough effect in the signal ratio in the repeat runs, not every such curve was filed as active; the % refers to the signal ratio;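 also: cells stimulated with agonist L165041 at 300 nM final during compound exposure; series mostly up to about 62 µM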)
Method in brief: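 Agonist L165041 (300 nM final) added with compound to PPARd-bla HEK293H UAS-bla reporter cells; 17 h incubation at 37 C. Read-out: LiveBLAzer FRET substrate, 2 h at room temperature, fluorescence intensity.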

[19] = biological target: Nuclear receptor ROR-gamma (Homo sapiens) (UniProt P51449); assay: qHTS assay to identify small molecule antagonists of the retinoid-related orphan receptor gamma (ROR-gamma) signaling pathway (AID 1159521; active = well fitted curve in the direction sought with a large enough effect in the repeat runs; an effect the other way counts as inactive or inconclusive; also: nearly all actives have a fitted effect of over 50% in size; also: potency is read from the fitted curve at half-maximal effect)
Method in brief: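 RORγ antagonism is scored from reduced reporter luminescence in Tet-on CHO cells. Induction used 1 uM final doxycycline hyclate for 16 h at 37 C, following a 2 h compound exposure.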

Measured: Potency

Cc1cc(S(=O)(=O)O)ccc1N=Nc1c(O)ccc2ccccc12
inactive: [1] | [2] | [3] | [4] | [5] | [6] | [7] | [8] | [9] | [10] | [11] | [12] | [13] | [14] | [15] | [16]

COCC(O)CO (stereo unspecified)
inactive: [1] | [17] | [2] | [18] | [4] | [6] | [9] | [10] | [11] | [12] | [13]

CCCOc1ccc(S(=O)(=O)N2CCN(CC)CC2)cc1-c1nc2c(CC)n(Cc3ccccn3)nc2c(=O)[nH]1
inactive: [1] | [2] | [3] | [4] | [5] | [6] | [7] | [9] | [10] | [11] | [12] | [13] | [14] | [15] | [16]

Nc1nc(Cl)nc2c1ncn2[C@@H]1O[C@H](CO)[C@@H](O)[C@@H]1F
inactive: [1] | [17] | [2] | [4] | [5] | [6] | [7] | [9] | [11] | [12] | [13] | [16]

Cc1cc2nc3ccc(=[N+](C)C)cc-3sc2cc1N
active: [3] 10.6 µM
inactive: [17] | [2] | [18] | [5] | [6] | [7] | [8] | [10] | [11] | [12] | [13] | [19]

CCOC(=O)CC(=O)C(=O)OCC
inactive: [1] | [17] | [2] | [3] | [4] | [5] | [6] | [7] | [9] | [11] | [12] | [13] | [14] | [15] | [16]

Fc1ccccc1[C@@H](F)COC1CCC(Nc2ncnc3[nH]ncc23)CC1 (stereo partly specified)
active: [3] 43.6 µM | [19] 12.2 µM
inactive: [17] | [2] | [4] | [5] | [6] | [7] | [11] | [12] | [13] | [15] | [16]

Nc1ccc(S(=O)(=O)O)cc1
inactive: [1] | [2] | [3] | [4] | [5] | [6] | [7] | [8] | [9] | [10] | [11] | [12] | [13] | [14] | [15] | [16]

CN(C)C(=O)Nc1ccc(Oc2ccc(Cl)cc2)cc1
inactive: [1] | [4] | [6] | [7] | [8] | [9] | [10] | [11] | [12] | [13] | [14] | [15] | [16]

Cc1c(C(=O)NN2CCCCC2)nn(-c2ccc(Cl)cc2Cl)c1-c1ccc(Cl)cc1
inactive: [5] | [11] | [12] | [13] | [15] | [16]
active: [1] 23.7 µM | [4] 33.5 µM

CC(=O)Oc1ccc(C(=C2CCCCC2)c2ccc(OC(C)=O)cc2)cc1
inactive: [17] | [3] | [4] | [5] | [6] | [10] | [11] | [12] | [13] | [15] | [16]

CCCCC(CC)CNCC(CC)CCCC (stereo unspecified)
inactive: [1] | [17] | [2] | [18] | [3] | [4] | [5] | [6] | [7] | [8] | [9] | [10] | [11] | [12] | [14] | [19] | [15] | [16]

COC(=O)CC(=O)C(C)(C)C
inactive: [1] | [17] | [2] | [18] | [3] | [4] | [5] | [7] | [8] | [9] | [11] | [12] | [13] | [15] | [16]
